{
  "source": "paper PMC11062922",
  "about": "(Nature Chemical Biology, 2023)",
  "key": {"PIK3CD": {"test_system": "PIK3CD", "design": "species or system human, MV4-11 + K-562 + COLO205 + SK-N-BE2 + OVCAR-8", "details": "read-out: apparent Kd, n = 1"}, "PIK3CB": {"test_system": "PIK3CB", "design": "species or system human, MV4-11 + K-562 + COLO205 + SK-N-BE2 + OVCAR-8", "details": "read-out: apparent Kd, n = 1"}, "[1]": {"details": "compound concentrations:100 nM and 1000 nM (sheet 'Samples')"}, "[2]": {"details": "compound concentrations: 100 nM and 1000 nM (sheet 'Samples'), CATDS: 1"}},
  "note": "Like-named read-outs stand apart in the source and are kept apart here.",
  "data": [
    {"smiles": "CN(C1=C(c2ccccc2)C(=O)NC1=O)c1ccccc1", "note": "[SB-334860]", "values": [
      {"measurement": "potency estimated from few doses", "setting": "PIK3CD; [1]", "value": 175, "unit": "nM"}
    ]},
    {"smiles": "Nc1ncc(-c2ccc3nccc(-c4ccncc4)c3c2)cc1S(=O)(=O)N1CCCCC1", "note": "[GSK1693850A]", "values": [
      {"measurement": "potency estimated from few doses", "setting": "PIK3CB; compound concentrations: 100 nM and 1000 nM (sheet 'Samples'), CATDS: 8.8291431205062498E-2", "value": 406, "unit": "nM"},
      {"measurement": "potency estimated from few doses", "setting": "PIK3CD; compound concentrations: 100 nM and 1000 nM (sheet 'Samples'), CATDS: 0.491044301139066", "value": 4.69, "unit": "nM"}
    ]},
    {"smiles": "Cl.NC(=O)c1cccc(Nc2nccc(Nc3ccc(Oc4c(Cl)cccc4Cl)c(Cl)c3)n2)c1", "note": "[GW659009A]", "values": [
      {"measurement": "potency estimated from few doses", "setting": "PIK3CD; compound concentrations: 100 nM and 1000 nM (sheet 'Samples'), CATDS: 0.90760673272471903", "value": 9.83, "unit": "nM"}
    ]},
    {"smiles": "Cc1ccccc1Cn1ccn2c(=O)cc(N3CCOCC3)nc12", "note": "[GSK2269905A]", "values": [
      {"measurement": "potency estimated from few doses", "setting": "PIK3CB; compound concentrations: 100 nM and 1000 nM (sheet 'Samples'), CATDS: 0.94535386241692498", "value": 41.9, "unit": "nM"}
    ]},
    {"smiles": "CSc1nn2c(=O)cc(N3CCOCC3)nc2n1Cc1cccc(Cl)c1Cl", "note": "[GSK2347225A]", "values": [
      {"measurement": "potency estimated from few doses", "setting": "PIK3CB; compound concentrations: 100 nM and 1000 nM (sheet 'Samples'), CATDS: 0.69525432072765503", "value": 11.5, "unit": "nM"}
    ]},
    {"smiles": "COc1ncc(-c2cc(-c3ncc(CN4C[C@@H](C)O[C@@H](C)C4)o3)c3cn[nH]c3c2)cc1NS(C)(=O)=O", "note": "[GSK2292767]", "values": [
      {"measurement": "potency estimated from few doses", "setting": "PIK3CB; compound concentrations: 100 nM and 1000 nM (sheet 'Samples'), CATDS: 0.10653178363766699", "value": 335, "unit": "nM"},
      {"measurement": "potency estimated from few doses", "setting": "PIK3CD; compound concentrations: 100 nM and 1000 nM (sheet 'Samples'), CATDS: 0.86289624081171401", "value": 0.614, "unit": "nM"}
    ]},
    {"smiles": "CCCCCc1nc2c(N)ncnc2n1CCCCC", "note": "[SKF-97255]", "values": [
      {"measurement": "potency estimated from few doses", "setting": "PIK3CD; [2]", "value": 152, "unit": "nM"}
    ]},
    {"smiles": "Cc1c(Cn2c(C)c(C)n3c(=O)cc(N4CCOCC4)nc23)cccc1C(F)(F)F", "note": "[GSK2328680_KCGS]", "values": [
      {"measurement": "potency estimated from few doses", "setting": "PIK3CB; [2]", "value": 45.8, "unit": "nM"}
    ]},
    {"smiles": "Cc1nn2c(=O)cc(N3CCOCC3)nc2n1Cc1cccc(Cl)c1Cl", "note": "[GSK2342769A]", "values": [
      {"measurement": "potency estimated from few doses", "setting": "PIK3CB; compound concentrations: 100 nM and 1000 nM (sheet 'Samples'), CATDS: 0.39167168284884402", "value": 14.2, "unit": "nM"},
      {"measurement": "potency estimated from few doses", "setting": "PIK3CD; [1]", "value": 87.6, "unit": "nM"}
    ]},
    {"smiles": "Cc1cccc(-c2nc(Nc3ccc4c(cnn4C)c3)c3ccccc3n2)n1", "note": "[GW876731X]", "values": [
      {"measurement": "potency estimated from few doses", "setting": "PIK3CD; [1]", "value": 158, "unit": "nM"}
    ]},
    {"smiles": "Cc1nn2c(=O)cc(N3CCO[C@H](C)C3)nc2n1Cc1cccc(Cl)c1Cl", "note": "[GSK2373693A]", "values": [
      {"measurement": "potency estimated from few doses", "setting": "PIK3CB; [2]", "value": 11.8, "unit": "nM"}
    ]},
    {"smiles": "O=c1cc(N2CCOCC2)nc2n(Cc3cccc(Cl)c3)ccn12", "note": "[GSK2296823A]", "values": [
      {"measurement": "potency estimated from few doses", "setting": "PIK3CB; [1]", "value": 30.5, "unit": "nM"}
    ]},
    {"smiles": "Cc1c(Cn2c(C)nn3c(=O)cc(N4CCO[C@H](C)C4)nc23)cccc1C(F)(F)F", "note": "[GSK2373690A]", "values": [
      {"measurement": "potency estimated from few doses", "setting": "PIK3CB; [1]", "value": 6.1, "unit": "nM"}
    ]},
    {"smiles": "COc1ccc(Nc2nccc(N3CCC(NC(=O)c4cccc(NC(C)=O)c4)C3)n2)cc1", "note": "(stereo not shown) [GSK1379732A]", "values": [
      {"measurement": "potency estimated from few doses", "setting": "PIK3CD; [2]", "value": 141, "unit": "nM"}
    ]},
    {"smiles": "O=c1cc(N2CCOCC2)nc2n(Cc3ccc(F)c(Cl)c3)ccn12", "note": "[GSK2297099A]", "values": [
      {"measurement": "potency estimated from few doses", "setting": "PIK3CB; compound concentrations: 100 nM and 1000 nM (sheet 'Samples'), CATDS: 0.58054918147360901", "value": 32.5, "unit": "nM"},
      {"measurement": "potency estimated from few doses", "setting": "PIK3CD; [1]", "value": 150, "unit": "nM"}
    ]},
    {"smiles": "CC(C)c1ccc(O)cc1Nc1ccnc2ccc(C(F)(F)F)cc12", "note": "[GW482059X]", "values": [
      {"measurement": "potency estimated from few doses", "setting": "PIK3CD; compound concentrations: 100 nM and 1000 nM (sheet 'Samples'), CATDS: 0.57570605535332697", "value": 139, "unit": "nM"}
    ]},
    {"smiles": "CN(C)S(=O)(=O)c1cc(-c2ccc3nccc(-c4cccc(S(N)(=O)=O)c4)c3c2)cnc1N", "note": "[GSK1669921A]", "values": [
      {"measurement": "potency estimated from few doses", "setting": "PIK3CB; compound concentrations: 100 nM and 1000 nM (sheet 'Samples'), CATDS: 0.12770502550951299", "value": 777, "unit": "nM"},
      {"measurement": "potency estimated from few doses", "setting": "PIK3CD; compound concentrations: 100 nM and 1000 nM (sheet 'Samples'), CATDS: 0.59190161407117303", "value": 9.62, "unit": "nM"}
    ]},
    {"smiles": "CC(C)N1CCN(Cc2cnc(-c3cc(-c4cccc5[nH]ccc45)cc4[nH]ncc34)o2)CC1", "note": "[GSK2269557]", "values": [
      {"measurement": "potency estimated from few doses", "setting": "PIK3CD; [2]", "value": 1.45, "unit": "nM"}
    ]},
    {"smiles": "C[C@H]1CC[C@@H](C(=O)Nc2ccccc2)CN1c1cc(-c2ccc3c(N)n[nH]c3c2)nc(N)n1", "note": "[GSK2283293_KCGS]", "values": [
      {"measurement": "potency estimated from few doses", "setting": "PIK3CB; [1]", "value": 1130, "unit": "nM"},
      {"measurement": "potency estimated from few doses", "setting": "PIK3CD; [1]", "value": 168, "unit": "nM"}
    ]},
    {"smiles": "CCn1c(-c2ccncc2)nc2cnccc21", "note": "[SB-735216]", "values": [
      {"measurement": "potency estimated from few doses", "setting": "PIK3CD; compound concentrations: 100 nM and 1000 nM (sheet 'Samples'), CATDS: 0.88201100485399897", "value": 172, "unit": "nM"}
    ]},
    {"smiles": "O=C(O)C(F)(F)F.[2H]C([2H])(c1cccc(C(F)(F)F)c1C)n1c(SC)nn2c(=O)cc(N3CCOCC3)nc12", "note": "[GSK2363608B]", "values": [
      {"measurement": "potency estimated from few doses", "setting": "PIK3CB; [1]", "value": 8.69, "unit": "nM"},
      {"measurement": "potency estimated from few doses", "setting": "PIK3CD; [1]", "value": 146, "unit": "nM"}
    ]}
  ]
}
